Our source for the growth inhibition values is PubChem BioAssay (NCI).

The nature of assay [1]: NCI Yeast Anticancer Drug Screen. Data for the rad50 strain (AID 155).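 Also: 0% = growth of vehicle-only cultures of the same strain.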 The conditions noted are these: S. cerevisiae rad50 strain growth inhibition, stronger effect = higher value. In short, it runs like this:
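A DNA repair-deficient yeast mutant serves as the test organism; compound-induced growth inhibition is calculated against vehicle-treated cells.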

The nature of assay [2]: NCI Yeast Anticancer Drug Screen. Data for the mec2-1 strain (AID 157). The conditions noted are these: S. cerevisiae mec2-1 strain, stronger effect = higher value. Put shortly: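 Each compound was tested on mec2-1 yeast, a strain altered in DNA damage repair or cell cycle control. Growth inhibition is reported relative to vehicle.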
Assay [3] is described as follows: NCI Yeast Anticancer Drug Screen. Data for the sgs1 mgt1 strain (AID 161).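 Also: 0% = growth of cultures given vehicle only.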 The conditions noted are these: S. cerevisiae sgs1 mgt1 strain, stronger effect = higher value. Put shortly: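 Test agents were incubated with a DNA-repair-mutant yeast strain. Growth was then read and compared against vehicle-treated controls.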
The nature of assay [4]: NCI Yeast Anticancer Drug Screen. Data for the cln2 rad14 strain (AID 165).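 Also: 0% = growth equal to vehicle treated cultures.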 The conditions noted are these: S. cerevisiae cln2 rad14 strain, stronger effect = higher value. Put shortly: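 Test compounds were added to cln2 rad14 yeast cultures; inhibition of growth was then determined by comparison with vehicle treatment.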
Assay [5] in a line: NCI Yeast Anticancer Drug Screen. Data for the bub3 strain (AID 167). The conditions noted are these: S. cerevisiae bub3 mutant strain, stronger effect = higher value. Put shortly: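 Inhibition values come from growth of compound-treated mutant yeast normalised to vehicle-treated controls.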
A short description of assay [6]: NCI Yeast Anticancer Drug Screen. Data for the mlh1 rad18 strain (AID 175). The following applies: S. cerevisiae mlh1 rad18 strain growth inhibition, stronger effect = higher value. In short, it runs like this: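 Inhibition values reflect reduced growth of mutant yeast versus vehicle-treated controls following compound exposure; the mutations affect DNA damage repair.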
Where [7] appears, read: at 5.0 µM (retest, dose inferred, filed as 0.5).
Setting [8] is: at 50.0 µM (retest, dose inferred, filed as 5.0).

Each structure is given as a SMILES string. “And” between values parts separate entries of the source, which are not always exact repeats. Equal values may be shown once. Compounds without any hit were thinned out: in the full panel of roughly 79,000, 15% have a hit. A structure can be active in one record and inactive in another. The source made the active and inactive calls. Rule as the data show it: active = growth inhibition above about 70%; inactive = the rest.

Regarding `CCCCCCCCCCCCCCCCCCOCC(COP(=O)([O-])OCC[N+](C)(C)C)OC` (centres undefined), the growth inhibition is -16% (inactive) in assay [1] (setting [7]); -9% (inactive) in assay [1] (setting [8]); 90% (active) and 20.7% (inactive) in assay [1] (at 50.0 µM); -4% (inactive) in assay [2] (setting [7]); -28% (inactive) in assay [2] (setting [8]); 91.4% (active) and -4.35% (inactive) in assay [2] (at 50.0 µM). In addition, the growth inhibition in assay [3] (setting [7]) was -13% (inactive); in assay [3] (setting [8]), -14% (inactive); in assay [3] (at 50.0 µM), 91.5% (active) and -31.4% (inactive); in assay [4] (setting [7]), -1% (inactive); in assay [4] (setting [8]), -46% (inactive); in assay [4] (at 50.0 µM), 88.2% (active) and 9.5% (inactive). Moreover, the growth inhibition was -16% (inactive) in assay [5] (setting [7]); -28% (inactive) in assay [5] (setting [8]); 90.5% (active) and -7.55% (inactive) in assay [5] (at 50.0 µM); -59% (inactive) in assay [6] (setting [7]); -88% (inactive) in assay [6] (setting [8]); -1.25% (inactive) and -47% (inactive) in assay [6] (at 50.0 µM).
As to `CCCCCCCN`, the growth inhibition in assay [1] (setting [7]) is 1% (inactive); in assay [1] (setting [8]), 89% (active); in assay [1] (at 50.0 µM), 50% (inactive); in assay [2] (setting [7]), -9% (inactive); in assay [2] (setting [8]), 85% (active); in assay [2] (at 50.0 µM), 20.9% (inactive). The growth inhibition in assay [3] (setting [7]) was -2% (inactive); in assay [3] (setting [8]) it was 91% (active); in assay [3] (at 50.0 µM) it was 19.9% (inactive); in assay [4] (setting [7]), -5% (inactive); in assay [4] (setting [8]), 52% (inactive); in assay [4] (at 50.0 µM) it was 33.7% (inactive). In addition, the growth inhibition is -2% (inactive) in assay [5] (setting [7]); 86% (active) in assay [5] (setting [8]); 12.1% (inactive) in assay [5] (at 50.0 µM); -5% (inactive) in assay [6] (setting [7]); 88% (active) in assay [6] (setting [8]); 48.1% (inactive) in assay [6] (at 50.0 µM).
In the case of `Cc1noc(-c2ccc([N+](=O)[O-])o2)n1`, the growth inhibition was 6% (inactive) in assay [1] (setting [7]); 85% (active) in assay [1] (setting [8]); 93.5% (active) in assay [1] (at 50.0 µM); -1% (inactive) in assay [2] (setting [7]); 82% (active) in assay [2] (setting [8]); 52.1% (inactive) in assay [2] (at 50.0 µM). Moreover, the growth inhibition in assay [3] (setting [7]) was 5% (inactive); in assay [3] (setting [8]), 87% (active); in assay [3] (at 50.0 µM) it was 74.6% (active); in assay [4] (setting [7]), -6% (inactive); in assay [4] (setting [8]), 57% (inactive); in assay [4] (at 50.0 µM), 57.9% (inactive). Moreover, the growth inhibition was 2% (inactive) in assay [5] (setting [7]); 80% (active) in assay [5] (setting [8]); 63.9% (inactive) in assay [5] (at 50.0 µM); 24% (inactive) in assay [6] (setting [7]); 94% (active) in assay [6] (setting [8]); 87.8% (active) in assay [6] (at 50.0 µM).
Consider `CN(C)Cc1cc(CN(C)C)c(O)c(CN(C)C)c1`, for which the growth inhibition in assay [1] (setting [7]) was 8% (inactive); in assay [1] (setting [8]), 19% (inactive); in assay [1] (at 50.0 µM) it was -34.9% (inactive) and 40.3% (inactive); in assay [2] (setting [7]), 2% (inactive); in assay [2] (setting [8]), 2% (inactive); in assay [2] (at 50.0 µM), -58.3% (inactive) and 59.9% (inactive). Also, the growth inhibition in assay [3] (setting [7]) was 4% (inactive); in assay [3] (setting [8]) it was 11% (inactive); in assay [3] (at 50.0 µM), 0.25% (inactive) and 2.75% (inactive); in assay [4] (setting [7]), -3% (inactive); in assay [4] (setting [8]) it was -8% (inactive); in assay [4] (at 50.0 µM), -24.1% (inactive) and -31.1% (inactive). The growth inhibition was 14% (inactive) in assay [5] (setting [7]); 39% (inactive) in assay [5] (setting [8]); -43.5% (inactive) and 65.3% (inactive) in assay [5] (at 50.0 µM); -6% (inactive) in assay [6] (setting [7]); -9% (inactive) in assay [6] (setting [8]); -22.2% (inactive) and 48.1% (inactive) in assay [6] (at 50.0 µM).
For the compound `COC1OC2COC(c3ccccc3)OC2C(O)C1OS(=O)(=O)c1ccc(C)cc1` (centres undefined), the growth inhibition is -3% (inactive) in assay [1] (setting [7]); 1% (inactive) in assay [1] (setting [8]); 46.5% (inactive) and 3.9% (inactive) in assay [1] (at 50.0 µM); 0% (inactive) in assay [2] (setting [7]); 51% (inactive) in assay [2] (setting [8]); 46.4% (inactive) and 2.7% (inactive) in assay [2] (at 50.0 µM). For the same compound, the growth inhibition was -7% (inactive) in assay [3] (setting [7]); 46% (inactive) in assay [3] (setting [8]); 74.6% (active) and 16.9% (inactive) in assay [3] (at 50.0 µM); -10% (inactive) in assay [4] (setting [7]); -8% (inactive) in assay [4] (setting [8]); 31.8% (inactive) and -1.35% (inactive) in assay [4] (at 50.0 µM). The growth inhibition in assay [5] (setting [7]) was -3% (inactive); in assay [5] (setting [8]) it was 2% (inactive); in assay [5] (at 50.0 µM), 32.3% (inactive) and -1.1% (inactive); in assay [6] (setting [7]) it was -1% (inactive); in assay [6] (setting [8]) it was 49% (inactive); in assay [6] (at 50.0 µM) it was 63.1% (inactive) and 0.65% (inactive).
Turning to `Clc1ccc(/C=C/c2ccccn2)c(Cl)c1`, the growth inhibition is 3% (inactive) in assay [1] (setting [7]); 43% (inactive) in assay [1] (setting [8]); -14.9% (inactive) and 12.1% (inactive) in assay [1] (at 50.0 µM); -3% (inactive) in assay [2] (setting [7]); 12% (inactive) in assay [2] (setting [8]); 6.2% (inactive) and 3.7% (inactive) in assay [2] (at 50.0 µM). Also, the growth inhibition in assay [3] (setting [7]) is -2% (inactive); in assay [3] (setting [8]), 5% (inactive); in assay [3] (at 50.0 µM), -23.1% (inactive) and 58% (inactive); in assay [4] (setting [7]), -6% (inactive); in assay [4] (setting [8]) it was -4% (inactive); in assay [4] (at 50.0 µM), -0.55% (inactive) and 20.8% (inactive). For the same compound, the growth inhibition in assay [5] (setting [7]) was 51% (inactive); in assay [5] (setting [8]), 10% (inactive); in assay [5] (at 50.0 µM) it was -9.75% (inactive) and 4% (inactive); in assay [6] (setting [7]) it was 1% (inactive); in assay [6] (setting [8]) it was 11% (inactive); in assay [6] (at 50.0 µM) it was -47.5% (inactive) and 31% (inactive).
For the compound `COc1ccc2c(c1)C(Cc1ccc(Oc3ccc(CC4c5cc(OC)ccc5CC[N+]4(C)C)cc3)cc1)[N+](C)(C)CC2` (centres undefined), the growth inhibition was -12% (inactive) in assay [1] (setting [7]); 62% (inactive) in assay [1] (setting [8]); 96.8% (active) in assay [1] (at 50.0 µM); -6% (inactive) in assay [2] (setting [7]); 51% (inactive) in assay [2] (setting [8]); 97.2% (active) in assay [2] (at 50.0 µM). Further, the growth inhibition is -7% (inactive) in assay [3] (setting [7]); 91% (active) in assay [3] (setting [8]); 99.2% (active) in assay [3] (at 50.0 µM); -4% (inactive) in assay [4] (setting [7]); 54% (inactive) in assay [4] (setting [8]); 72% (active) in assay [4] (at 50.0 µM). Also, the growth inhibition was -3% (inactive) in assay [5] (setting [7]); 82% (active) in assay [5] (setting [8]); 84.7% (active) in assay [5] (at 50.0 µM); -10% (inactive) in assay [6] (setting [7]); 95% (active) in assay [6] (setting [8]); 98.8% (active) in assay [6] (at 50.0 µM).
As to `C=CCCC(=O)O`, the growth inhibition in assay [1] (setting [7]) is 6% (inactive); in assay [1] (setting [8]), 7% (inactive); in assay [1] (at 50.0 µM), 1.25% (inactive) and 2.45% (inactive); in assay [2] (setting [7]), 7% (inactive); in assay [2] (setting [8]), 2% (inactive); in assay [2] (at 50.0 µM), -2.15% (inactive) and -0.6% (inactive). The growth inhibition was 5% (inactive) in assay [3] (setting [7]); 3% (inactive) in assay [3] (setting [8]); -11.3% (inactive) and 4.3% (inactive) in assay [3] (at 50.0 µM); 4% (inactive) in assay [4] (setting [7]); 4% (inactive) in assay [4] (setting [8]); 54.4% (inactive) and 5.75% (inactive) in assay [4] (at 50.0 µM). In addition, the growth inhibition is 4% (inactive) in assay [5] (setting [7]); 1% (inactive) in assay [5] (setting [8]); 64.5% (inactive) and 9.55% (inactive) in assay [5] (at 50.0 µM); 0% (inactive) in assay [6] (setting [7]); 2% (inactive) in assay [6] (setting [8]); -40.5% (inactive) and 0.95% (inactive) in assay [6] (at 50.0 µM).
